# Assay results from PubChem BioAssay (NCATS).
# Results filed as inconclusive are left out. A call without a number means that no potency is given here. Activity calls are given as the source filed them. Calls follow the shape of the dose curve; as a rule, active = well fitted curve in the direction sought with a large enough effect; inconclusive = small, poorly fitted or top-dose-only effect, or another doubt; inactive = no such curve, though single readings can be large; an effect the other way counts as inactive or inconclusive.
# Legend:
# [1] = qHTS of pediatric cancer cell lines to identify multiple opportunities for drug repurposing: Primary screen for NB-EBc1 cells (AID 1347095); also: potency is read from the fitted curve at half-maximal effect
# In short: (§1)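 Viability was measured as metabolically active cells after 48 hours of treatment, read by CellTiter-Glo luminescence. Compounds were tested at multiple final concentrations, giving concentration-response curves.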
# [2] = qHTS of pediatric cancer cell lines to identify multiple opportunities for drug repurposing: Primary screen for U-2 OS cells (AID 1347096); also: nearly all actives have a fitted effect of over 50% in size
# In short: (§2)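 Cells (500-1,000/well) rested 5 h, then received compounds for 48 h; metabolically active cells were measured by CellTiter-Glo luminescence. Final concentrations spanned up to 46 µM (MIPE, 11-point) or 0.59 nM-46 µM (NPC, 8-point) in primary screens, 11-point in follow-ups.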
# [3] = qHTS of pediatric cancer cell lines to identify multiple opportunities for drug repurposing: Primary screen for SK-N-SH cells (AID 1347098); also: nearly all actives have a fitted effect of over 65% in size; also: potency is read from the fitted curve at half-maximal effect
# In short: as §2
# [4] = qHTS of pediatric cancer cell lines to identify multiple opportunities for drug repurposing: Primary screen for NB1643 cells (AID 1347099); also: nearly all actives have a fitted effect of over 50% in size; also: potency is read from the fitted curve at half-maximal effect
# In short: as §1
# [5] = qHTS of pediatric cancer cell lines to identify multiple opportunities for drug repurposing: Primary screen for LAN-5 cells (AID 1347100); also: potency is read from the fitted curve at half-maximal effect
# In short: as §2
# [6] = qHTS of pediatric cancer cell lines to identify multiple opportunities for drug repurposing: Primary screen for BT-12 cells (AID 1347101); also: nearly all actives have a fitted effect of over 25% in size; also: potency is read from the fitted curve at half-maximal effect
# In short: as §2
# [7] = qHTS of pediatric cancer cell lines to identify multiple opportunities for drug repurposing: Primary screen for Rh18 cells (AID 1347102); also: nearly all actives have a fitted effect of over 65% in size; also: potency is read from the fitted curve at half-maximal effect
# In short: as §2
# [8] = qHTS of pediatric cancer cell lines to identify multiple opportunities for drug repurposing: Primary screen for RD cells (AID 1347104); also: nearly all actives have a fitted effect of over 55% in size; also: potency is read from the fitted curve at half-maximal effect
# In short: as §1
# [9] = qHTS of pediatric cancer cell lines to identify multiple opportunities for drug repurposing: Primary screen for MG 63 (6-TG R) cells (AID 1347105); also: nearly all actives have a fitted effect of over 50% in size
# In short: as §1
# [10] = qHTS of pediatric cancer cell lines to identify multiple opportunities for drug repurposing: Primary screen for control Hh wild type fibroblast cells (AID 1347106);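 also: series mostly up to about 46 µM; a drop in luminescence marks cytotoxicity and a rise apparent proliferation; nearly all actives have a fitted effect of over 55% in size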
# In short: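 Cells (500-1,000/well) in growth media were settled 5 h at 37 degrees C, then given compounds for 48 h. Viability was read as CellTiter-Glo luminescence. Primary runs used MIPE at 11 points (0.78 nM-46 µM) and NPC at 8 points (0.59 nM-46 µM); follow-ups used 11 points.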
# [11] = qHTS of pediatric cancer cell lines to identify multiple opportunities for drug repurposing: Primary screen for Rh30 cells (AID 1347107); also: series mostly up to about 46 µM; nearly all actives have a fitted effect of over 75% in size
# In short: as §2
# [12] = qHTS of pediatric cancer cell lines to identify multiple opportunities for drug repurposing: Primary screen for Rh41 cells (AID 1347108);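 also: series mostly up to about 46 µM; luminescence drop marks cytotoxic hits; nearly all actives have a fitted effect of over 70% in size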
# In short: as §1
# [13] = qHTS of pediatric cancer cell lines to identify multiple opportunities for drug repurposing: Primary screen for OHS-50 cells (AID 1347103); also: nearly all actives have a fitted effect of over 40% in size; also: potency is read from the fitted curve at half-maximal effect
# In short: as §2
# [14] = qHTS of pediatric cancer cell lines to identify multiple opportunities for drug repurposing: Primary screen for Saos-2 cells (AID 1347097); also: nearly all actives have a fitted effect of over 40% in size; also: potency is read from the fitted curve at half-maximal effect
# In short: as §1
SMILES,Potency [1],Potency [2],Potency [3],Potency [4],Potency [5],Potency [6],Potency [7],Potency [8],Potency [9],Potency [10],Potency [11],Potency [12],Potency [13],Potency [14]
CCN1CCN(c2cc(-c3ccc(F)cc3)c3c(n2)CCCCCC3)CC1,inactive,inactive,inactive,inactive,inactive,inactive,inactive,inactive,inactive,inactive,inactive,inactive,,
CCN(CC)CC(=O)Oc1ccc(NC(C)=O)cc1,inactive,inactive,inactive,inactive,inactive,inactive,inactive,inactive,inactive,inactive,inactive,inactive,,
COC(=O)C1=C(C)NC(COC(N)=O)=C(C(=O)OC(C)C)C1c1cccc(Cl)c1Cl (centres undefined),inactive,inactive,24.4 µM (active),inactive,inactive,,inactive,inactive,inactive,inactive,inactive,inactive,,
O=C(O)CCCC[C@@H]1SC[C@@H]2NC(=O)N[C@@H]21,inactive,inactive,inactive,inactive,inactive,inactive,inactive,inactive,inactive,inactive,inactive,inactive,inactive,
Cc1ccc(Cl)c(OCC(O)CNC(C)(C)C)c1 (centres undefined),inactive,inactive,inactive,inactive,inactive,inactive,inactive,,inactive,inactive,inactive,inactive,,
CN(CC1(C)CCCO1)S(=O)(=O)c1ccc(Cl)c(S(N)(=O)=O)c1 (centres undefined),inactive,inactive,inactive,inactive,inactive,inactive,,inactive,inactive,inactive,inactive,inactive,inactive,
COC(=O)CCCCC(CCSS/C(CCO)=C(\C)N(C=O)Cc1cnc(C)nc1N)SC(C)=O (centres undefined),inactive,inactive,inactive,inactive,inactive,inactive,inactive,,inactive,inactive,inactive,,inactive,
O=c1[nH]c(=O)n([C@H]2O[C@H](CO)[C@@H](O)[C@@H]2O)cc1/C=C\Br,inactive,inactive,inactive,inactive,inactive,inactive,inactive,inactive,inactive,inactive,,inactive,inactive,
CC(=O)OC/C=C(C)/C=C/C=C(C)/C=C/C1=C(C)CCCC1(C)C,inactive,inactive,inactive,inactive,inactive,,inactive,inactive,inactive,inactive,inactive,inactive,inactive,
O=C1NC(c2ccccc2)(c2ccccc2)C(=O)N1COP(=O)(O)O,inactive,inactive,inactive,inactive,inactive,inactive,,,inactive,inactive,inactive,,inactive,
CC(=O)N(CC(=O)N(C)C)c1ccccc1,inactive,inactive,inactive,inactive,inactive,inactive,inactive,,inactive,inactive,inactive,inactive,inactive,
Cc1ccc(C(C)OC(=O)C2(C)CCC(C(=O)O)C2(C)C)cc1 (centres undefined),inactive,inactive,inactive,inactive,inactive,inactive,inactive,inactive,inactive,inactive,inactive,inactive,inactive,
CN1CCN(N)CC1,inactive,inactive,inactive,inactive,inactive,inactive,inactive,inactive,inactive,,inactive,inactive,inactive,
CCOC(=O)c1ccc(OCCN2C[C@H](O)[C@@H](O)[C@H](O)[C@H]2CO)cc1,inactive,inactive,inactive,inactive,inactive,inactive,inactive,inactive,inactive,inactive,inactive,inactive,,
CC(C)(C)c1cc(C=O)cc(C(C)(C)C)c1O,inactive,inactive,inactive,inactive,inactive,inactive,inactive,inactive,inactive,inactive,inactive,inactive,inactive,
CC(CCc1ccc2c(c1)OCO2)NN (centres undefined),inactive,inactive,inactive,inactive,inactive,inactive,inactive,inactive,inactive,inactive,inactive,inactive,inactive,
O=C1OC2(c3ccccc31)c1cc(I)c(O)c(I)c1Oc1c2cc(I)c(O)c1I,inactive,inactive,inactive,,inactive,,,inactive,inactive,inactive,,inactive,,
NC(=O)NC1N=C([O][Al])NC1=O (centres undefined),inactive,,inactive,inactive,inactive,inactive,inactive,inactive,inactive,inactive,inactive,inactive,inactive,inactive
Nc1ccc(C(=O)OCC(O)CO)cc1 (centres undefined),inactive,,inactive,0.001 µM (active),inactive,inactive,inactive,inactive,inactive,inactive,inactive,inactive,inactive,inactive
CCCCCCCCCCCCCC[N+](C)(C)C,21.1 µM (active),,15.4 µM (active),23.7 µM (active),7.5 µM (active),3.89 µM (active),4.22 µM (active),11.9 µM (active),,,,,3.09 µM (active),16.8 µM (active)
COC(=O)c1cc(Cl)c(NC(C)=O)cc1OC,inactive,,inactive,inactive,inactive,inactive,inactive,inactive,inactive,inactive,inactive,inactive,inactive,inactive
C[C@@]12CCC[C@H]1[C@@H]1CC[C@H]3C[C@@H](O)CC[C@]3(C)[C@H]1CC2,inactive,inactive,inactive,inactive,inactive,,inactive,inactive,,inactive,inactive,inactive,,
OCCCc1ccccc1,inactive,,inactive,inactive,inactive,inactive,inactive,inactive,inactive,,inactive,inactive,inactive,inactive
